Compound activity as filed in PubChem.
WRN helicase inh: blocks human WRN helicase | Q14191 | WRN helicase unwinding, fluorescent forked duplex, kinetic | Potency, µM (doses to about 114 µM), most hits filed as inhibitors | AID 651768 | 360,000 compounds, 0.46% hits; note: nearly all actives have a fitted effect of over 55% in size
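WRN at 20 nM final was preincubated with compound for 15 min at room temperature; reaction started with 100 nM forked duplex oligonucleotide carrying fluorophore and quencher plus 2 mM ATP (final). Unwinding followed kinetically by red fluorescence (ex 525/em 598 nm).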
Pol iota inh: DNA polymerase iota (human) inhibition; 390,000 compounds, 1% hits; Pol iota fluorescent replication assay, 10 min; Potency, µM (titrated, usually from 115 µM), actives largely listed as inhibitors; Q9UNA4; AID 588590
Target sequence (Q9UNA4 whole entry, looked up): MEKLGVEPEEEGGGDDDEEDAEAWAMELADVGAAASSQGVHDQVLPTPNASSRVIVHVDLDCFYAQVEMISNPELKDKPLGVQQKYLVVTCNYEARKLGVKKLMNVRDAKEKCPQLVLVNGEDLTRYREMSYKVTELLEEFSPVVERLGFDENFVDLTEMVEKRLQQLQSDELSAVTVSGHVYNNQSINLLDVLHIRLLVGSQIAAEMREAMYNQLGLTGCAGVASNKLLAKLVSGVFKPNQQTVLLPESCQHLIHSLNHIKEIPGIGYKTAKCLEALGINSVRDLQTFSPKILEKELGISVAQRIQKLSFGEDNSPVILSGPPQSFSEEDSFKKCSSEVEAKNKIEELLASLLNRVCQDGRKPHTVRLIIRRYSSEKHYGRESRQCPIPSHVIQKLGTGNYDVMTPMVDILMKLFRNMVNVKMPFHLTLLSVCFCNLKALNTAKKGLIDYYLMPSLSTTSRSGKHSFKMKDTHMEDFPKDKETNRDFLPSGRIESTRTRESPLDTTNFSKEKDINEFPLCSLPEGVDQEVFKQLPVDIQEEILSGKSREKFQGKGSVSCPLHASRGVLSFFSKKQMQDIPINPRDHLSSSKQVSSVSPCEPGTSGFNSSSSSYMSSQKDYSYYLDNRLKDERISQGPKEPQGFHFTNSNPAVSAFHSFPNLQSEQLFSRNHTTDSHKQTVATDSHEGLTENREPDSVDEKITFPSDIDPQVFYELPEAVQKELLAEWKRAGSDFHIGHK
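Fluorescent replication assay read twice, at 0 min and 10 min after adding 50 nM (final) substrate. Enzyme (10 nM) and compounds were first incubated 15 min at room temperature; enzyme-free buffer wells were negative controls.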
Pol eta inh-1: blocks human DNA polymerase eta activity; recombinant Pol eta, fluorescent DNA replication assay; 390,000 compounds, 1.2% hits; Q9Y253; Potency, µM (titrated, usually from 114 µM), hits mostly inhibitors
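Pol eta at 10 nM preincubated with compounds 15 min at room temperature; reaction started with fluorescent substrate (50 nM final) and read kinetically at 0 and 10 min.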
Pol kappa inh-1: blocks human DNA polymerase kappa activity. 400,000 compounds, 0.53% hits. Q9UBT6. purified Pol kappa, fluorescent DNA synthesis assay, 10 min. Potency, µM (series often up to 107 µM), hits mostly inhibitors
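50 nM final substrate added after 15 min RT preincubation of 10 nM Pol kappa with compound; fluorescence read at 0 and 10 min.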
FEN1 inh: human FEN1 inhibition | Recombinant FEN1 flap cleavage, fluorescence, 15 min | Potency, µM (highest dose often 114 µM), hits mostly inhibitors | 390,000 compounds, 0.35% hits; note: nearly all actives have a fitted effect of over 65% in size
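Read-out was taken twice, immediately and after 15 min, following addition of 50 nM substrate to 10 nM FEN1 that had sat with test compound for 15 min at room temperature. Curves came from a four-parameter Hill model.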
POLB inh: inhibitors of human DNA polymerase beta; P06746; Pol beta primer extension/strand displacement, fluorescence kinetic; Potency, µM (highest dose often 114 µM), actives largely listed as inhibitors; 340,000 compounds, 1.3% hits; AID 485314
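Curves were derived by four-parameter Hill fits of normalized qHTS data. The kinetic fluorescent primer-extension read was taken at 0 and 10 min after 50 nM substrate, following a 15 min room-temperature preincubation of 10 nM enzyme with compounds.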
TbPGK inh: validation of Trypanosoma brucei phosphoglycerate kinase inhibitors; 500 compounds, 79% hits; shares compounds with Pol kappa inh-1; AID 686980; TbPGK coupled GAPDH assay, Kinase-Glo luminescence; Potency, µM (series often up to 57.5 µM), most hits filed as inhibitors; note: nearly all actives have a fitted effect of over 65% in size
Pol iota confirm: Inhibitors of human DNA polymerase iota, confirmation; AID 720496; shares compounds with Pol kappa inh-1; Potency, µM, most hits filed as inhibitors; 1,500 compounds, 77% hits; Pol iota primer extension, TAMRA/BHQ fluorescence
GALK inh confirm: confirmation of human galactokinase (GALK) inhibitors; Potency, µM (doses to about 115 µM), actives largely listed as inhibitors; AID 2015; shares compounds with Pol eta inh-1; purified GALK, Kinase-Glo ATP depletion luminescence; 150 compounds, 70% hits
GALK redox cs: counter-screen for GALK inhibitors: redox cycling H2O2 generation; Phenol red-HRP H2O2 redox cycling, absorbance 600 nm; 150 compounds, 40% hits; Potency, µM (series often up to 115 µM), hits mostly inhibitors; shares compounds with Pol eta inh-1; AID 2035
HEK293 viability: reduces HEK-293 cell viability in GALK counter-screen; shares compounds with Pol eta inh-1; Potency, µM (highest dose often 46.1 µM), actives largely listed as inhibitors; 170 compounds, 10% hits; HEK-293 viability, ATP luminescence (CellTiter-Glo), 24/48 h
Pol kappa inh-2: Pol kappa (human) inhibition, cherry-pick confirmation; shares compounds with Pol eta inh-1; 920 compounds, 76% hits; Potency, µM, most hits filed as inhibitors; purified Pol-kappa, fluorescent strand-displacement substrate
Pol eta inh-2: Pol eta (human) inhibition, cherry-pick confirmation. shares compounds with Pol eta inh-1. Pol eta primer extension, TAMRA/BHQ fluorescence, 10 min. Potency, µM, actives largely listed as inhibitors. 2,600 compounds, 64% hits
A number is an active result; – = inactive; ? = inconclusive; · = no result given; ! = not active in a repeat; [ ] = another dose, or the depositor's remark. Only some compounds are listed: those with a hit (about 2.4% of all), similar ones and a draw of the others. Calls come from the whole dose curve; as a rule, active = well fitted curve in the direction sought with a large enough effect; inconclusive = small, poorly fitted or top-dose-only effect, or another doubt; inactive = no such curve, though single readings can be large; an effect the other way counts as inactive or inconclusive.

SMILES	WRN helicase inh	Pol iota inh	Pol eta inh-1	Pol kappa inh-1	FEN1 inh	POLB inh	Pol iota confirm	Pol eta inh-2	others
O=C(N/C=C/c1ccco1)NCc1ccccc1	?	?	18µM	35µM	?	16µM	27	27
Cc1ccc(Sc2ccc(/C=C3/C(=O)NN(c4ccccc4)C3=O)o2)cc1	–[11.6 µM]	–	22µM	?	–	?	67	?	Pol kappa inh-2=24
O=C(O)c1ccc(-n2cccc2/C=C2\SC(=O)N(Cc3ccc(Br)cc3)C2=O)cc1	·	·	·	·	·	·	75	76
CC(=O)Nc1ccc(NC(=O)COC(=O)c2ccccc2OCc2cccc(Br)c2)cc1	·	–	·	–	–	·	·	·
NC(=O)Cc1ccc(C(=O)CSc2nnc(-c3ccncc3)n2C2CC2)s1	?	14.1µM	12.6µM	79.4µM	?	·	?	75.7
O=S(=O)(c1ccc2ncsc2c1)N1CCN(c2nc(-c3cccs3)nc3ccccc23)CC1	·	–	·	–	–	·	·	·
COc1ccc(C2=NOC(C(=O)NCc3ccco3)C2)cc1 (stereo unspecified)	–	–	–	–	–	–	·	·
Cn1nc(-c2ccccn2)nc2c(=O)n(C)c(=O)nc1-2	–	–	0.71µM	–	–	?	·	·	TbPGK inh=1.6µM;GALK inh confirm=2.7µM;GALK redox cs=2.7µM;HEK293 viability=4µM
Cc1ccnc2nc(C(=O)Nc3nc(-c4ccccn4)cs3)nn12	?	50.1µM	79.4µM	?	?	11.2µM	67	84.9
COc1cc(/C=C(\C#N)c2nc3ccccc3s2)cc([N+](=O)[O-])c1O	?	?	?	89.1µM	?	39.8µM	75.2	75.7
CC(C)(Sc1ccc(CCN(CCCCC2CCCCC2)C(=O)NC2CCCCC2)cc1)C(=O)O	–	–	89µM	?	?	?	42	19	Pol kappa inh-2=19
CCCc1nc2c(=O)n(C)c(=O)nc-2n(C)n1	–	–	0.89µM	–	–	?	1.5	2.7	TbPGK inh=1.5µM;GALK inh confirm=0.94µM;GALK redox cs=0.67µM;HEK293 viability=10µM
COc1cc(/C=N/n2nnnc2N)ccc1OCc1c(C)no[n+]1[O-]	–	–	–	–	–	–	·	·
N#C/C(=C\c1ccc(O)c(O)c1)C(=O)c1ccc(O)c(O)c1	0.17µM	1.1µM	0.13µM!	0.34µM	1.4µM	0.063µM	0.75	0.67	TbPGK inh=0.33µM;Pol kappa inh-2=0.38
Cc1noc(C)c1-c1ccc2ncnc(N3CCOCC3)c2c1	·	·	·	–	·	·	·	·
COc1ccc2c(c1)c(=O)oc1c(C)c(OCc3cc(C(=O)O)oc3C)ccc12	50µM	35µM	14µM	79µM	?	35µM	?	?
Cc1oc(-c2ccc(Cl)cc2)cc1-c1nn2c(-c3ccoc3C)nnc2s1	?	?	4.47µM	?	–	3.55µM	?	75.7
CSc1nc(C)c2c(n1)N(c1ccc(F)cc1)CC2	–	–	–	–	–	–	·	·
CC(C)[C@H](NC(=O)C1CC(=O)N(c2ccc3c(c2)OCO3)C1)C(=O)NC1CCCC1 (stereo partly specified)	–[11.6 µM]	–	32µM	–	–	?	?	76
COc1ccc(NC(=O)CN(C)C(=O)c2cccc(-n3cccc3)c2)cc1	44.7µM	12.6µM	11.2µM	44.7µM	–	·	29.9	67.5
CCOC(=O)c1sc(N2C(=O)c3oc4ccc(F)cc4c(=O)c3C2c2ccc(C)cc2)nc1C (stereo unspecified)	·	–	·	–	–	·	·	·
C[C@@H]1NC(=O)c2cc([N+](=O)[O-])cc(I)c2OCC[C@@H](C(N)=O)NC(=O)[C@H](CCCCN)NC1=O	–	–	–	–	–	–	·	·
C=C(C)C(=O)Nc1cccc(C2=NOC3(C2)C[C@@H](C(N)=O)N(C(=O)/C=C/C=C/C)C3)c1 (stereo partly specified)	?	22.4µM	3.16µM	28.2µM	?	2.51µM	?	16.9	TbPGK inh=0.73µM
Cc1cc(C)c(S(=O)(=O)Nc2ccc(-c3ccc(N4CCCCCC4)nn3)cc2)c(C)c1	·	–	–	–	–	–	·	·
CC(=O)NS(=O)(=O)c1ccc(NC(=O)c2cc(-c3ccc(C)cc3)nc3ccccc23)cc1	–	–	–	–	–	–	·	·
SMILES	WRN helicase inh	Pol iota inh	Pol eta inh-1	Pol kappa inh-1	FEN1 inh	POLB inh	Pol iota confirm	Pol eta inh-2	others
Clc1ccc2nc[nH]c2c1	·	–	·	–	–	·	·	·
O=C1NN(c2ccccc2)C(=O)/C1=C/c1ccc(Sc2ccc(Cl)cc2)o1	?	7.9µM	·	50µM	–	?	?	30
COC(=O)C1(Cc2ccc(O)cc2)OC(=O)C(O)=C1c1ccc(O)cc1 (stereo unspecified)	?	12.6µM	11.2µM	?	?	20µM	42.3	26.9
CCCCC1=CC2=CC(=O)C(C)(OC(=O)CC)C(=O)C2=CN1c1cccc(C#N)c1 (stereo unspecified)	–	?	–	–	–	·	·	·
CC1(C)CC(=O)C2=C(C1)NC(Nc1nc3ccccc3o1)=NC2c1ccccc1Cl (stereo unspecified)	·	–	·	–	–	·	·	·	HEK293 viability=–
NC1=NC(=O)/C(=C\c2ccco2)S1	50µM	?	18µM	40µM	50µM	?	17	27	Pol kappa inh-2=12
Cc1c(C(=O)O)sc2nc(CSc3ncc(C(F)(F)F)cc3Cl)[nH]c(=O)c12	–	?	32µM	–	–	40µM	?	67
O=[N+]([O-])c1cc(/C=N/Nc2nc3ccccc3[nH]2)c(O)cc1O	?	45µM	4.5µM	40µM	?	20µM	?	?
COc1ccc(C)cc1NC(=O)c1ccc2c(c1)C(=O)N(Cc1ccncc1)C2=O	–	–	–	–	–	·	·	·
CSc1nc(Sc2ccccc2)c2ccccc2n1	–	–	–	–	–	–	·	·
C/C=C/C=C\C(=O)Nc1cccc(C2=NOC3(C2)C[C@@H](C(N)=O)N(C(=O)/C(C)=C/C)C3)c1 (stereo partly specified)	?	15.8µM	17.8µM	50.1µM	–	–	10.6	16.9
